# In the library only some 2.2% were active in any assay of this set; here they are far more common.
# aSyn UTR inh: MLPCN primary screen, SNCA 5' untranslated region; actives 0.82% (n = 300,000); inhibition, % (tested at 7.5 µM); alpha-synuclein 5'UTR reporter, inhibitor activity; AID 1813; in the data active = inhibition above about 60%;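 also: H4 neuroglioblastoma cells stably carrying SNCA 5'UTR luciferase fusion; 0% = DMSO wells and 100% = positive control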
# BaF3 parental: reduces parental Ba/F3 cell viability, JAK2V617F counter-screen | inhibition, % at 5.6 µM | CellTiter-Glo ATP luminescence | actives 1.1% (n = 220,000);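 active = inhibition above a per-campaign cutoff, the mean inhibition of all tested compounds plus 3 SD, cut at about 27% in these data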;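 also: 0% = DMSO wells and 100% = JAK Inhibitor I control wells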
# KLF5 inh: inhibitors of KLF5 expression; inhibition, % at 5 µM; DLD-1 KLF5 promoter-luciferase reporter, luminescence; actives 0.23% (n = 290,000); AID 1700;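 active = inhibition above a per-plate limit of that plate's mean compound inhibition plus 3 SD, cut at about 60% in these data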;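 also: 0% = DMSO wells and 100% = LY294002 at 200 µM; higher means less KLF5 promoter-driven luciferase light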
# APP 5UTR inh: APP translation inhibition | SH-SY5Y APP 5'UTR-luciferase reporter, luminescence | inhibition, % at 2 µM | actives 0.82% (n = 190,000) | AID 1285;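 active = inhibition above a set limit, derived from the sample mean plus 3 SD, cut at about 45% in these data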
# IEC-6 tox: IEC-6 cytotoxicity, counter-screen for KLF5 inhibitors. luminescence viability. actives 0.78% (n = 290,000). inhibition, % at 5 µM; in the data active = inhibition above about 22%;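 also: 0% = plate median of test compound wells and 100% = cytotoxic reference compound wells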
# Ba/F3 V617F tox: lowers viability of Ba/F3 cells expressing EpoR and JAK2V617F. actives 1.1% (n = 220,000). inhibition, % at 5.6 µM. ATP luminescence;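 active = inhibition above the campaign mean plus 3 SD over all tested compounds, cut at about 24% in these data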;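 also: cytokine-independent growth of Ba/F3 cells driven by EpoR plus mutant JAK2; 0% = DMSO-treated cells and 100% = JAK inhibitor I control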
# * hit, by the source's call; / = no result shown.
SMILES,aSyn UTR inh,BaF3 parental,KLF5 inh,APP 5UTR inh,IEC-6 tox,Ba/F3 V617F tox
O=C(c1cccnc1)N1CCN(c2ccc3ccccc3n2)CC1,-13.6,3.1,-18.6,-18.3,1.8,0.9
Cc1ccccc1NC(=O)Cn1nnc(C(=O)NCc2ccco2)c1N,-3.8,6.5,15.8,-15.4,2.5,6.4
O=[N+]([O-])c1cc(Br)c(O)c(/C=N/Nc2nnnn2-c2cccc3ccccc23)c1,-44.0,-1.4,-0.8,13.4,0.1,-4.8
CC1OC(OC2C(CO)OC(OC3C(CO)OC(O)C(O)C3O)C(O)C2O)C(O)C(O)C1N[C@@H]1C=C(CO)[C@@H](O)C(O)[C@H]1O (stereo partly specified),4.0,/,-16.8,/,-8.0,/
O=C(O)CC(CC(=O)Nc1ccc(-n2ccc(C(F)(F)F)n2)cc1)c1ccccc1 (stereo unspecified),0.6,-0.1,-13.7,/,9.3,1.9
COc1ccccc1OCC(=O)/C=C1/N(C)c2ccccc2C1(C)C,23.8,7.3,-37.6,-6.8,-3.6,5.8
CCc1ccc(N(CC(=O)Nc2ccccc2C(=O)N2CCCC2)S(C)(=O)=O)cc1,0.6,/,-1.6,/,-12.7,/
CCCCNC(=O)c1cn(CC(C)C)c(=O)c2c1c1ccccc1n2C,-23.0,/,-12.4,/,1.2,/
O=C(CNC(=O)c1ccccc1Br)N/N=C/c1ccco1,2.9,/,-26.3,/,-2.3,/
Cc1nc(C(=O)NNC(=O)c2ccc(Cl)cc2)c(C(F)(F)F)o1,28.0,31.0*,1.5,/,8.3,-3.8
Cn1cccc1/C=N/NC(=O)c1cc(-c2cccs2)nc2ccccc12,27.4,2.9,-19.6,46.7*,0.1,-1.8
O=C(N/N=C/c1sc(N2CCOCC2)nc1-c1ccccc1)c1cccc(S(=O)(=O)N2CCCC2)c1,98.9*,2.7,-7.0,-8.7,-3.4,18.0
C[n+]1c2n(c3ccccc31)N=C(c1ccc(Br)cc1)CS2,-22.5,71.0*,6.2,-15.7,1.2,66.0*
O=Cc1sc(N2CCOCC2)nc1-c1ccccc1,9.0,6.6,-36.2,-14.4,7.2,2.6
Cc1ccnc(NC(=O)C2COc3ccccc3O2)c1 (stereo unspecified),-97.1,84.7*,-113.3,-129.6,7.9,6.5
Cc1cc(C(=O)CSc2nc3ccccc3c(=O)[nH]2)c(C)n1CC1CCCO1 (stereo unspecified),-114.9,39.9*,-111.1,-102.7,4.1,35.0*
CCO[C@@H]1OC(C(=O)NCc2nc3ccccc3[nH]2)=C[C@H](C(C)(C)C)[C@H]1CCCO,85.2*,/,/,/,/,/
COc1ccc(OC)c(NC(=O)Cc2coc3ccc(C)cc23)c1,25.7,4.6,-24.2,6.0,-1.7,1.9
CCOc1cc(/C=C(\CC(=O)O)c2nc3ccccc3s2)ccc1OC,17.6,41.1*,-4.6,-8.8,11.6,9.0
CCCCn1c(N)c(N(CC(C)C)C(=O)c2ccc(S(=O)(=O)N3CCCCCC3)cc2)c(=O)[nH]c1=O,3.2,/,/,/,/,/
Cc1cc(C(=O)N/N=C/c2ccc(-c3cccc(Cl)c3)o2)n[nH]1,-23.3,-0.6,-10.7,/,-0.3,-3.5
CCOc1ncccc1C(=O)NC(C)CCc1ccccc1 (stereo unspecified),46.2,/,-20.6,/,1.6,/
O=C(OCc1nc(-c2ccccc2)oc1COC(=O)c1ccco1)c1ccco1,-10.6,54.1*,-37.6,-10.8,3.5,1.7
CC1=NNC(=O)/C1=C\c1cn(-c2ccccc2)nc1-c1ccc(Cl)cc1,98.4*,6.5,-33.6,-8.7,-4.5,-1.6
CCc1nnc(NC(=O)CSc2nc3ccccc3o2)s1,-1.4,3.4,-23.3,46.9*,1.6,-0.9
SMILES,aSyn UTR inh,BaF3 parental,KLF5 inh,APP 5UTR inh,IEC-6 tox,Ba/F3 V617F tox
CCOC(=O)N1CCN(C(=O)c2cc3ccc(OC)cc3[nH]2)CC1,-5.2,/,-38.3,/,4.1,/
CCOc1ccc(C(=O)C[n+]2cccc3cc(C)ccc32)cc1,5.4,/,-10.1,/,0.8,/
Cc1cc(C)c2cc(C=O)c(Cl)nc2c1,-7.3,2.8,-12.0,93.2*,6.2,0.9
O=[N+]([O-])c1ccc(O)c2ncccc12,72.5*,3.7,7.2,-7.3,-4.4,-6.0
COc1cccc(OCCCCCCN2CCOCC2)c1,-0.9,4.5,-4.1,50.0*,8.7,4.4
COc1ccc(N/C(N)=N/c2nc(CSc3nnc(C)s3)cc(=O)[nH]2)cc1,3.9,13.2,-5.1,15.5,5.0,4.4
Cc1cccc(CSC(=N)N)c1,-40.2,-1.2,-13.4,-1.6,-1.4,-4.2
COc1ccc(/C=N/NC(=O)c2cc(=O)[nH]c3ccccc23)cc1OC,22.5,38.7*,-12.2,0.7,1.7,3.1
Cc1ccc(C)c2c(N)c3c(nc12)CCCCC3 (tested in a mixture with another compound),-24.3,4.6,-7.9,-7.0,-3.0,-0.2
COc1cccc(CNC(=O)C2CCN(S(=O)(=O)N3CCC(C)CC3)CC2)c1,-4.2,/,-13.6,/,-1.7,/
Cc1cc(C)cc(NC(=O)N(CCC#N)Cc2cccs2)c1,14.6,1.7,-7.2,/,5.9,-2.8
Cc1cccc2sc(NNC(=O)c3ccc(S(=O)(=O)N4CCCC(C)C4)cc3)nc12 (stereo unspecified),77.6*,8.5,18.9,34.7,-0.1,-2.4
CCc1ccccc1NC(=S)N(CCOC)C(C)c1ccco1 (stereo unspecified),3.0,-6.8,-30.3,/,2.1,2.7
CS(=O)(=O)N(CC(=O)NC1CCCCC1)Cc1ccc(F)cc1,0.1,-0.8,-8.2,-0.8,-1.6,1.9
COc1ccc(NC(=O)C(=O)NNC(=O)c2cccs2)cc1,-32.5,7.6,-24.4,64.2*,-2.0,0.6
Cc1ccc2nc(NC3=NCN(Cc4ccc5c(c4)OCO5)CN3)nc(C)c2c1,/,69.9*,6.0,93.8*,9.1,62.9*
Cc1nnc(NC(=O)CSc2nc3ccccc3o2)s1,-6.1,2.5,9.5,-9.9,-0.7,2.9
COc1ccc(CN2CCN(C(=O)c3ccco3)CC2)c(OC)c1OC,-3.0,/,/,/,/,/
C#CC[N+](C)(C)CCCCCCCCCCCC,77.0*,76.4*,24.4,-1.0,9.4,79.7*
CN(C)CCNc1ncnc2c1sc1nc(N3CCOCC3)c3c(c12)CC(C)(C)SC3,71.6*,10.2,-28.7,-7.8,3.3,8.1
CCc1n[nH]c(=S)n1/N=C/c1c(C)nn(-c2ccccc2)c1Cl,106.3*,1.0,-5.1,7.1,-2.7,0.4
COc1ccc2sc3c(=O)[nH]c4ccccc4c3c2c1,63.0*,4.2,-13.1,0.9,7.9,1.7
COc1ccc(S(=O)(=O)N2CCCCC2)cc1NC(=O)c1ccc([N+](=O)[O-])o1,-29.1,5.2,-24.6,55.7*,-5.2,-2.3
O=C(CSc1nnc(CNC(=O)c2c(F)cccc2F)o1)NCC1CCCO1 (stereo unspecified),-1.1,/,-12.1,/,-1.2,/
COc1cccc2sc(NN)nc12,-46.1,2.4,-17.9,-26.5,10.1,2.2
CCc1ccc(N(C(=O)c2csnn2)C(C(=O)NC(C)(C)C)c2cccnc2)cc1 (stereo unspecified),/,9.9,-23.4,-2.7,-9.1,0.5
